# MCL1 BIM primary: inhibitors of human MCL1 binding to BIM-BH3 peptide; Q07820; GST-MCL1 / FITC-Bim-BH3 fluorescence polarization; inhibition, % at 10.9 µM; hit rate 0.68% among 320,000; AID 2057;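 active = inhibition above the mean inhibition of all tested compounds plus 3 SD, set per campaign, cut at about 40% in these data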;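 also: higher means more loss of mP so more displacement of Bim peptide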
# Target sequence (Q07820 whole entry, looked up): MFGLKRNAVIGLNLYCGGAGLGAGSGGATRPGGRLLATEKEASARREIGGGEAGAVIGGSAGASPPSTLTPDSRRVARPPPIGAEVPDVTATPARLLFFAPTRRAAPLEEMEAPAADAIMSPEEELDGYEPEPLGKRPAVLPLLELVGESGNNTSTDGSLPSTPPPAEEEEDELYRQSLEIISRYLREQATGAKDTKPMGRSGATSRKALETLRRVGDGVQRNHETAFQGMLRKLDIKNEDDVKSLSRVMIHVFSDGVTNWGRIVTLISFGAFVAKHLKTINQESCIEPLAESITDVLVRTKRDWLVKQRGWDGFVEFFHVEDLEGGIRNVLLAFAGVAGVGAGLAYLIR
# BCLXL inh: inhibitors of human Bcl-xL; Q07817; GST-Bcl-xL / FITC-Bim BH3 peptide fluorescence polarization; inhibition, % at 10.9 µM; hit rate 0.7% among 320,000;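 active = inhibition above the mean of all tested compounds plus 3 SD, cutoff set per campaign, cut at about 30% in these data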;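 also: inhibitors lower millipolarization by displacing the labeled peptide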
# eLon inh: inhibits E. coli Lon protease | purified E. coli Lon protease, fluorescence polarization | inhibition, % at 7.94 µM | hit rate 0.42% among 360,000 | AID 602123; in the data active = inhibition above about 13%, passing the limit was not always enough
# GLD-1 TGE inh: GLD-1-TGE RNA interaction inhibition (C. elegans) | purified GLD-1 + fluorescein TGE RNA, fluorescence polarization | inhibition, % at 5.96 µM | hit rate 0.44% among 320,000 | AID 2280;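 active = percent inhibition above a per-plate cutoff, the plate mean of test compounds plus 3 SD, cut at about 30% in these data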
# MEX-5 binding: C. elegans MEX-5 TCR-2 RNA binding activity | Q9XUB2 | MEX-5/FITC-TCR2 RNA binding, fluorescence polarization; hits give low values | activity score (negative = inhibition of binding), % at 10 µM | hit rate 0.38% among 300,000 | AID 1832;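 active = inhibition past about -25% in most replicates, and total fluorescence under double the plate's negative control median, limit read from the data; inconclusive = replicates evenly split on the limit, or fluorescence at least double controls; inactive = too little inhibition in most replicates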
# EBV gp42 inh: EBV gp42 inhibition. Q1HVG2. Fluorescence polarization binding assay, mP read-out. inhibition, % (tested at 21.74 µM). hit rate 0.42% among 220,000. AID 1085; in the data active = inhibition above about 50%
# Target sequence (Q1HVG2 whole entry, looked up): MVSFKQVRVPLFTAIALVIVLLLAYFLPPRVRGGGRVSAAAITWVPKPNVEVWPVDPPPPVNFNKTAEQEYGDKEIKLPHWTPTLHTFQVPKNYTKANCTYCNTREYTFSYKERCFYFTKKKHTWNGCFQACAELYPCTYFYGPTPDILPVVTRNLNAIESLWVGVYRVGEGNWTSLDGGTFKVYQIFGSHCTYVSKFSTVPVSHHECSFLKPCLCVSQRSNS
# Numbers stand for hits; n = inactive; u = inconclusive; x = no result shown. Most compounds without a hit are left out; they make up all but 1.5% or so of the library.
SMILES,MCL1 BIM primary,BCLXL inh,eLon inh,GLD-1 TGE inh,MEX-5 binding,EBV gp42 inh
CC1=C(C#N)c2nc(N)c(C#N)c(C)c2/C1=C\c1ccc(-c2ccccc2C(=O)O)o1,x,x,n,x,-52,n
CC1(Oc2cccc(F)c2)CCN(Cc2ccc(-c3ccccn3)cc2)C1 (centres undefined),x,x,n,x,x,x
COc1ccc(C2C=C(c3ccccc3)Nc3nnnn32)cc1 (centres undefined),n,n,n,n,n,n
CCOC(=O)C1=C(COC(=O)c2ccccc2OC(F)F)NC(=O)NC1C (centres undefined),n,n,n,n,n,x
O=C1C(Cl)=C(Nc2ccccc2O)C(=O)N1c1ccccc1,n,n,n,n,-31,n
Cc1ccc(CC(=O)NCCS(=O)c2ccc(C)cc2)cc1 (centres undefined),n,n,n,n,n,n
CC1CCCC(NC(=O)c2ccc3snnc3c2)C1C (centres undefined),n,n,n,n,n,x
C1CCCN(c2nc3nonc3nc2N2CCCCCC2)CC1,n,n,n,n,n,n
CCOP(=O)(OCC)C(C)(C)NC(=O)c1cc([N+](=O)[O-])cc([N+](=O)[O-])c1,n,n,n,n,n,n
CCCCNC(=O)/C=C/c1ccc(S(=O)(=O)Nc2ccc(OC)cc2)cc1,n,n,n,n,n,n
N#CC1(NC(=O)COC(=O)c2cc(O)c3ccccc3c2O)CCCCC1,40,31,n,n,n,x
O=C(/C=C/c1ccc(O)c(O)c1)O[C@H](Cc1ccc(O)c(O)c1)C(=O)O,x,x,x,x,-98,n
CC1c2cccn2CCN1S(=O)(=O)c1ccc(F)cc1 (centres undefined),n,n,n,n,x,x
O=C(NCc1ccco1)Nc1ccc(Br)cc1,n,n,n,n,n,n
Cc1cc(/C=C2\SC(=S)N(Cc3ccco3)C2=O)c(C)n1-c1cccnc1,x,x,n,x,-62,122
NC(=S)Nc1cc2ccccc2c2ccccc12,n,n,n,n,n,n
CCC(C)(C)c1ccc(OCC(=O)Nc2ccncc2)cc1,n,69,n,n,n,x
Cc1ccccc1C(=O)N1CC(=O)Nc2ccc(F)cc2C1c1ccc(F)cc1 (centres undefined),n,86,n,n,n,x
CNC(=O)Cn1ncc2c(C)n(Cc3ccc(C)cc3)c(C)c2c1=O,n,n,n,n,n,n
O=C1N=C(N2CCCC2C(=O)O)S/C1=C\c1ccco1 (centres undefined),n,n,n,n,n,n
Nc1nonc1-c1nc2ccccc2n1CC(=O)N/N=C/c1ccc(-c2ccccc2C(=O)O)o1,n,n,n,n,n,n
CCOC(=O)[C@]12CCC=C1N(Cc1cccc3ccccc13)C(=O)[C@H](CC(=O)N1CCOCC1)C2,x,x,n,x,x,x
O=C1COc2ccc(C(=O)COC(=O)c3cc(S(=O)(=O)N4CCOCC4)ccc3F)cc2N1,n,60,n,n,n,x
Cc1cccc[n+]1C1C(c2ccccc2)C(C#N)=C(C(=C=[N-])C#N)NC1(O)C1CC1 (centres undefined),n,44,n,n,n,n
CCOC(=O)/C(=C/c1ccc(N2CCC(c3ccccc3)=N2)cc1)C(C)=O,x,x,n,x,-33,156
SMILES,MCL1 BIM primary,BCLXL inh,eLon inh,GLD-1 TGE inh,MEX-5 binding,EBV gp42 inh
Oc1ccc(/C=N/N2CCOCC2)c(O)c1O,n,n,n,n,-47,n
C[C@H]1CN([C@@H](C)CO)C(=O)CCCn2cc(nn2)CO[C@@H]1CN(C)C(=O)NC1CCCCC1,x,x,n,x,x,x
C=CCn1cc(/C=C/c2cc[n+](C)cc2)c2ccccc21,n,46,n,57,u,x
CN1C(=O)/C(=C/c2ccc3c(c2)OCO3)N=C1c1ccccc1,n,n,n,n,-33,n
COc1ccc(S(=O)(=O)N2CCOC2CNC(=O)C(=O)NCc2ccc3c(c2)OCO3)cc1C (centres undefined),x,x,n,x,x,x
CC1=C(C#N)C(=O)NC(=O)/C1=C\c1ccc(-c2ccc(C)cc2[N+](=O)[O-])o1,x,x,n,x,n,n
N#C/C(=C(/O)c1cc2ccccc2o1)c1nc2ccccc2s1,n,n,n,n,-33,n
CCc1ccc(-n2cc(-c3ccc([N+](=O)[O-])cc3)[nH]c2=S)cc1,n,n,n,n,n,n
N#CCNC(=O)C1CC(=O)N(CCc2ccc(F)cc2)C1 (centres undefined),n,n,n,n,n,x
COc1ccc(C2c3ccc(O)cc3Oc3ncn(Cc4ccco4)c(=N)c32)cc1OC (centres undefined),n,n,n,n,-29,n
O=C(NNC(=O)c1csc(-c2cccnc2)n1)c1ccccc1,n,n,n,n,-26,n
COc1ccccc1N1C(=O)C(Cl)=C(Nc2ccccc2O)C1=O,x,x,n,x,-29,n
C/C(=N\NC(=O)c1cc(-c2ccc(C)s2)[nH]n1)c1ccncc1,n,n,n,n,n,x
COc1cccc(C2=CC(c3ccc(N(C)C)cc3)n3ncnc3N2)c1 (centres undefined),n,n,x,n,n,n
CCCCn1c(-c2cccnc2)nc2cc3[nH]c(=O)c(C(C)C)nc3cc21,n,31,n,n,n,x
O=C(C1CC1)N1CCN(C(c2ccccc2)c2ccccc2)CC1,n,n,n,n,n,n
CC(=NC1CCCC1)c1c(C)[nH]n(-c2nc3ccccc3s2)c1=O,n,n,n,n,-43,n
CCOc1ccc(/C=C2/SC(=O)NC2=S)cc1,50,48,n,67,n,n
COc1ccc(OC)c(NC(=O)c2csc(Cl)c2OC)c1,n,n,n,n,n,x
O=C(N=Nc1c(O)[nH]c2ccc([N+](=O)[O-])cc12)c1cc(-c2ccccc2Cl)nc2ccccc12,n,n,n,n,n,73
CC1CCc2cccc3c2N1c1cc(C#N)c(C#N)cc1O3 (centres undefined),n,n,n,n,n,116
CCCCn1c(-c2ccc(Cl)c(Cl)c2)nc2cc3[nH]c(=O)c(C(C)C)nc3cc21,n,n,n,n,n,x
NS(=O)(=O)c1ccc(CNC(=O)c2cc(-c3ccccn3)nc3ccc(Cl)cc23)cc1,44,41,n,n,n,n
Oc1[nH]c(N=C2N=c3ccccc3=N2)c2ccccc12,n,n,n,n,-38,n
N#Cc1c(-c2ccc(Cl)cc2)c2c([nH]c1=O)-c1ccccc1OC2,n,n,n,n,-28,n
CCOc1ccc(C2C=C(c3ccc(F)cc3)Nc3ncnn32)cc1 (centres undefined),45,38,n,44,n,53
N#Cc1c(SCc2c(Cl)cccc2Cl)nc(N)[nH]c1=S,n,n,n,n,x,x
CN(c1ccc(F)cc1)S(=O)(=O)c1ccc(Cl)c(C(=O)NCC(c2ccco2)N2CCCCC2)c1 (centres undefined),x,x,n,x,x,x
O=C(NCCS(=O)(=O)N1CCC2(CC1)OCCO2)c1ccccc1,n,n,n,n,n,x
Oc1ccc(C=NCCc2ccccc2)cc1,n,n,n,n,n,x
